Results reported in the supplement of paper PMC12632987.

T1: USP38, Q8NB14
T1 chain: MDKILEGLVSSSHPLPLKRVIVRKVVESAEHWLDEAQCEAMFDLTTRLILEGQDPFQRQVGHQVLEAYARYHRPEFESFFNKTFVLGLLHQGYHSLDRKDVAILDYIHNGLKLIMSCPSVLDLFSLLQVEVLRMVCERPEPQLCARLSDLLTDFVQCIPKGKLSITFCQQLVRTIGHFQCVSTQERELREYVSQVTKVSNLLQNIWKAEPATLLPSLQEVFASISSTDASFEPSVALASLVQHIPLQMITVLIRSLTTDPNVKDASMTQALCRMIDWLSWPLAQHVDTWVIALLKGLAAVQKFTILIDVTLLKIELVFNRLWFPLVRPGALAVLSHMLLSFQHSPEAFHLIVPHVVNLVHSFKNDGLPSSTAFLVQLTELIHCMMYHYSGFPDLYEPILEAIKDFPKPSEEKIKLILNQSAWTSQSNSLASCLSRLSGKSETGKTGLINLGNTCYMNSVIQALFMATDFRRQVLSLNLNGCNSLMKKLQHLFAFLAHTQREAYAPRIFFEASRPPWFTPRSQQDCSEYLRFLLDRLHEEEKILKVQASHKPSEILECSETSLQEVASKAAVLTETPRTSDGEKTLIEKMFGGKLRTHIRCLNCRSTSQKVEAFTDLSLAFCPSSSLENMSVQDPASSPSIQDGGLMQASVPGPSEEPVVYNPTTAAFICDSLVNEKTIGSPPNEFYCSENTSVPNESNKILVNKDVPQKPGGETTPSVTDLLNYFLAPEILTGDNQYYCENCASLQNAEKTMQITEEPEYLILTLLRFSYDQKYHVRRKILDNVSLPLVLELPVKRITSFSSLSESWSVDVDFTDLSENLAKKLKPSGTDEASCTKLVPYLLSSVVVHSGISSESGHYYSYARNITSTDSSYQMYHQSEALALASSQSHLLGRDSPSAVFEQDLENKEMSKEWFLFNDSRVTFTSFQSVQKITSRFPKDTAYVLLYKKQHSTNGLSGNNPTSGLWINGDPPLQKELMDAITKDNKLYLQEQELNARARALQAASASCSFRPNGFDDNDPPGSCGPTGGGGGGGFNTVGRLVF

B1: usp_38_diff_out_24_27_505 (protein)
chain: SEELEKALEKALKLLEDIAEDLKEAQKKGPTALFVVKRKHVDEIDKLREELEKLGPELAREVTTILLAFLNRSAADPEKREEYLKEAKEKIKEAFEKHKK
B2: usp_38_diff_out_2_113_470 (protein)
chain: DPEERKKEAELYKKIILEGAEQLLRLAKKGRLTPDRTRVMLGGIVEAARRAYELDPSVKPVIEEVIKKLEEVEKLVKDKNPEVAAAIKEAIKELKKILKE
B3: usp_38_diff_out_24_27_504 (protein)
chain: SEEHEKKLEELKKLLEEILKLLEESKTGDISVRIKASSEIDELFKEIEKILKELGNEEGLKLLKEFKTQAYAVLSRSPDWEEHLKKAKELAKKILELVEK
B4: usp_38_diff_out_2_113_465 (protein)
chain: EEEERARLTQLYVDTILEGSDQLLRRAKRGTLSSTTMITMIGGIVEAAREAFRLDPSVKPVLEEVAKKLAEIAEIYADKDAETAAAVKAAIAEINALIEA
B5: usp_38_diff_out_2_113_474 (protein)
chain: DPEERRKEAELYRDIILEGAEQLLRLAKAGRLTPDRTKVMLGGIVHAAEEAYELDPSVKPTIEEVIKKLEEVYELVKDKNPEVAAEIKEAIEKLKEILKK
B6: usp_38_diff_out_2_141_476 (protein)
chain: SEADELFREAFEREARAVAEEARKLIPKRLAIAERLAARGDLASLEERRTRVRAQAGAFRAMAEELEEMGGRPEVIELLRATAAELEEAAARIEELIAKL
B7: usp_38_diff_out_2_61_511 (protein)
chain: NKELEEQIKEIKKLIEEAKKLVEELEALLDTADEATLEKLLEEAEKVLNKAIDLLVQAFEQAHEAGDEEALKQLDELWDELGKVAARLREARERLTRRRR
B8: usp_38_diff_out_2_113_475 (protein)
chain: DPEVREEIREAALSNLLSSLEELLKIAKENRRSEETMRMMVRGVIEAALELIRELNLPEEDVKKILELLEEVRKALAEKNPELAKLAQEGIEELRKAAEE
B9: usp_38_diff_out_2_113_464 (protein)
chain: DPEERQRLALLLRDTVVSGADYLLEKAKKGTLSSDTIITMIGGITHAARELAALDPSAKPALEEVAKKLKEIAEIYKDKDEEVKKAVEEAIKEIEALIKA
B10: usp_38_diff_out_24_27_502 (protein)
chain: EEEKKKKLEEIKKLLEEILALLKASQTGDIATRIKASSEIDELFEKIEKILKELGNEEGLELLTELKTQAYAVLSRSPDWQEHLAKAKELAEKIIKLAKK
B11: usp_38_diff_out_2_35_490 (protein)
chain: MEEEEAFRKKVKEELDKMQDEAHEATTETLELLAEADAPLERFDELMRKYDEFMEAAAKTYKLIEEGASKEEIEKALKEAREKYKEFMEFAEKLKKEVAA
B12: usp_38_diff_out_2_113_467 (protein)
chain: DPEERREEAELYRDIILEGADKLLRLAERGMLTPDRTRVMLGGIVHAAREAMELDPSTRPTIEEVIEKLERVRKLVEGKNPEIAKEVERAIEELKEILKE
B13: usp_38_diff_out_2_35_494 (protein)
chain: SSAERAAREALLAEIDAKIDEAVALTREALELLAEINAPEEEFDELFKTYDAAMTALTTAARLVREGAPQEEIEKAKAKAEAALAKLKALLEEAKKRAKE
B14: usp_38_diff_out_2_35_492 (protein)
chain: SEEEEKAREEARKEIDELTDELNKTTSETLEALAEADAPLEKFDELMAKYSEAARALAATYKLIQEGAPLEEIEKALKEAKEAVEAFKKFAEELLKEAKA
B15: usp_38_diff_out_2_61_509 (protein)
chain: SEELKKKAEEIEKLLREARELIAEARAGLDTRDPAELRALLREAERVLDEAIDLLVEFYEEAVEAGDEEALKKADELWDELGRAAKELRELRERLTERVR
B16: usp_38_diff_out_2_113_461 (protein)
chain: SEEERKERAEDLKEIITEGSDYLLEKAKKGTLSGDTMIVMIGGIVHAAKEAFALDPSVKPTIEEAIKKLEEIKELYKDRNPEVAKAIEDAIKELKALLAK
B17: usp_38_diff_out_2_61_512 (protein)
chain: SEELEEKAKKIKELIEEAKKLVEEIEKELDTADLAELEKKLKEAEEVINKAIDELEELYKKAVLLGDEEAIKKANELWDELGEVAARYNEVRRRLTERKL
B18: usp_38_diff_out_2_113_468 (protein)
chain: DPEQKKEEAQLYKDIILEGADKLLELAKKGMLTPDRTKVMLGGIVHAAREAYELDPSVKPVIEEVIEKLEEIKELVKDKNPEIAKEIEEAIEELKKILEE
B19: usp_38_diff_out_24_27_501 (protein)
chain: SAEHEKKLEKAKELLKKILELAEKAQTGDIATRIKASSEIDELFEELKKIAEEENNEELLKLLTELKTKVYAVLSGHPNAEEHLKEAKKLAEKFLEELKK
B20: usp_38_diff_out_24_27_500 (protein)
chain: EKEKEEKIKKVKELFEEIEKLVKESRTADIAGRIRISSEVDELFEEIRKIAKELGNEEALKLIDKAKAQAFAIISGDENWEEHLKELKKLFEEILKEFEK
B21: usp_38_diff_out_2_61_508 (protein)
chain: SEELEEKLEEVRRLLEEARRLIEELRRRLDTADEATLRALLREAESVLNEAIDLLIEVYNEAHELGDEETLEKADELWDELGRVAAELRRAREEFTDRVR
B22: usp_38_diff_out_2_113_466 (protein)
chain: DPEERAEEAALYRDIILEGAELLLRKAKKGMLTPDRTRVMLGGIVHAAEVAYELDPSVAPDIERVIEKLEEVRELVKDKNPEVAAEIEKAIEELKAILER
B23: usp_38_diff_out_2_35_489 (protein)
chain: SEEEEEFRREARERLDKLADEVNDTTRETLEALAEADAPLEEIERVLEESDKAFKAIAEAYRLIREGASREEIEEALKKAEEKVKEFKKYAEEVLKRLKE
B24: usp_38_diff_out_2_61_510 (protein)
chain: NKELEKMIKEIEAKIKEAKALVDELEAGLDTLDEETLEALLAEARAVLDEAIDLLVKAYELAHELDDKEALERLDKLWDELGEVAARLREARERFTRRRR
B25: usp_38_diff_out_2_35_491 (protein)
chain: AAAEAARREEIRRRIDEMVDEANELTAETLEKLAEADAPDEKFEELFEAYDELMRLLARTYRLIREGAPLEEIERALEEAERKLEEFKKLAEELKKEAEE
B26: usp_38_diff_out_2_113_460 (protein)
chain: DEEERKELAELYKKTILEGAEKLLKRTKKGTLSTATQIAMLGGIVHAAKEAAKLDPSVKPVLEEVIKKLKEIAELVKDKNPELYAATQKAIEEIEKILKE
B27: usp_38_diff_out_2_113_463 (protein)
chain: SEEERRERAEDLARIILEGSEYLLEKAKRGTLSGETMITMIGGIVHAAEEAFRLDPSVAPVIKRAIEKLKEIAELYKDKNPEVYEAIKEAIERLEKLLAE
B28: usp_38_diff_out_2_35_493 (protein)
chain: SMEERREREERLKEIGARIDEAHELTREALELLAEIDAPQERFDRLFATYDAAMRALTAEARAVREGAPQEEIDRLRAEAEAALAELKALLAEARKLAAE
B29: usp_38_diff_out_24_27_499 (protein)
chain: EEEKQKLLKELLKKFEEILKLSEKAVGADLATRIKLSSEIDEKLEEARKLAKELGDEEIEELVTKVEIAANIVLSGSEEAEEALKEIKKLVEELKKKIEE
B30: usp_38_diff_out_24_27_503 (protein)
chain: EEERKEKIERLKKLLEEILKLLEESRTGDISVRIRASSEIDELAEEIRKILEELGNEEGLELLTEFETQVYAVLSRSPNWEEHFEKAKELAEKILELAKK
B31: usp_38_diff_out_2_113_472 (protein)
chain: DPEEKKKEAELYKDIITEGADQLLELAKKGKLTPDRTAVMTAGIVHAAEVAYELDPSVKPTIEEVIKKLEEVYELVKDKNPEVAKIIEEAIKKLKEILKK
B32: usp_38_diff_out_2_61_507 (protein)
chain: SAELQAQAERIEALLAQAEALIAELEAQLDTADEATLRALLAEAQAVLDEAIDLLVELYLRAHEAGDEEALAQADALWDRLGAVAARLRRAREALTDRLS

Target: T1, USP38, Q8NB14
Test: median log2 fold change of GCK-ALFA target abundance (FLAG IP / Myc IP barcode read proportion) (log2 ratio); each designed protein is fused to an ALFA-tag nanobody in HEK293 cells to bring the named protein to FLAG-tagged glucokinase (GCK); Myc marks an untargeted standard; higher = target protein stabilised (more abundant)
Settings: target protein: 3xFLAG-MCP-GCK-ALFA reporter; HEK293 landing pad (RPLP)
Method in brief: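 HEK293 landing-pad cells received a recombined binder library fused to the ALFA nanobody and were induced with 2 μg mL^−1 doxycycline, then transfected with a plasmid encoding a FLAG-tagged target and a Myc-tagged standard. Lysates were collected after 48 h for anti-FLAG and anti-Myc immunoprecipitation, and the circular RNA barcodes were reverse transcribed, amplified and sequenced. Target abundance for each binder is the median log2 ratio of FLAG to Myc barcode read proportions. Barcodes had to reach a proportion of at least 10^−7 in both replicates, each binder needed at least 3 barcodes per replicate, a pseudocount of 10^−6 was applied, and the two replicates were pooled.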

Q: Which “median log2 fold change” value does the source give for B1 here?
A: 0.427

Q: For B2, which “median log2 fold change” value is on record?
A: 0.141

Q: How did the “median log2 fold change” value turn out when B3 was run?
A: 0.3

Q: For B4, which “median log2 fold change” value is on record?
A: 0.0889

Q: B5 was tested. Which “median log2 fold change” value did it give?
A: -0.0131

Q: Which “median log2 fold change” value does the source give for B6 here?
A: -0.698

Q: How did the “median log2 fold change” value turn out when B7 was run?
A: 0.412

Q: How did the “median log2 fold change” value turn out when B8 was run?
A: 0.205

Q: B9 was tested. Which “median log2 fold change” value did it give?
A: 0.0135

Q: How did the “median log2 fold change” value turn out when B10 was run?
A: 0.548

Q: Which “median log2 fold change” value does the source give for B11 here?
A: 0.00989

Q: For B12, which “median log2 fold change” value is on record?
A: 0.0135

Q: How did the “median log2 fold change” value turn out when B13 was run?
A: -0.0997

Q: With B14 as the binder, how does the “median log2 fold change” value read?
A: 0.112

Q: For B15, which “median log2 fold change” value is on record?
A: 0.28

Q: Which “median log2 fold change” value does the source give for B16 here?
A: -0.00144

Q: B17 was tested. Which “median log2 fold change” value did it give?
A: 0.151

Q: B18 was tested. Which “median log2 fold change” value did it give?
A: 0.211

Q: For B19, which “median log2 fold change” value is on record?
A: 0.157

Q: How did the “median log2 fold change” value turn out when B20 was run?
A: 0.364

Q: B21 was tested. Which “median log2 fold change” value did it give?
A: -0.394

Q: Which “median log2 fold change” value does the source give for B22 here?
A: -0.156

Q: For B23, which “median log2 fold change” value is on record?
A: 0.192

Q: How did the “median log2 fold change” value turn out when B24 was run?
A: 0.4

Q: With B25 as the binder, how does the “median log2 fold change” value read?
A: 0.305

Q: B26 was tested. Which “median log2 fold change” value did it give?
A: 0.123

Q: How did the “median log2 fold change” value turn out when B27 was run?
A: -0.229

Q: B28 was tested. Which “median log2 fold change” value did it give?
A: -0.077

Q: Which “median log2 fold change” value does the source give for B29 here?
A: 0.204

Q: B30 was tested. Which “median log2 fold change” value did it give?
A: -0.574

Q: For B31, which “median log2 fold change” value is on record?
A: 0.269

Q: B32 was tested. Which “median log2 fold change” value did it give?
A: -0.299
